Results as given in PubChem BioAssay.
Active and inactive are the calls of the source.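 The calls were made as follows, unless noted: active = visually confirmed hit in the image check and inhibition above 20%; inconclusive = visually confirmed hit but inhibition not above 20%; inactive = no visual hit in the image check.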

Tests used:
[1] = inhibitors of TNFa-induced NFkB p65 translocation, primary screen, imaging, HUVEC, MLSMR starter and 10KST1 sets (AID 438;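 active = inhibition above 20% together with a positive visual image hit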;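 also: compound added about 3h40 before a 20 min TNFalpha stimulation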;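 as to inhibition: signal is the nuclear over cytoplasmic p65 intensity ratio per well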); details: HUVEC TNFa-induced p65 nuclear translocation; cell count: measured here: nuclei count (cytotoxicity indicator), at 2.08 µM; inhibition: at 2 µM, stronger effect = higher value, 0% TNFa-plus-vehicle, 100% no-TNFa wells
[2] = inhibitors of mutant huntingtin aggregation, primary screen, imaging, exon1htt(103Q)mCFP cells, high-content imaging (AID 483;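 active = visual image review flags a hit and inhibition of aggregation exceeds 20%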;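 also: compound exposure lasted 3 days before fixation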;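 as to nuclei count: percent of the per-plate median nuclei count of sample wells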); details: exon1htt(103Q)mCFP cell line, aggregate imaging, at 2 µM; inhibition of aggregation: stronger effect = higher value; nuclei count: measured here: cell count, toxicity
[3] = inhibitors of E-selectin induction by TNFa, primary screen, imaging, HUVEC, immunofluorescence, MLSMR starter and 10KST1 sets (AID 487); details: HUVEC TNFalpha-induced E-selectin immunofluorescence imaging, at 2 µM; inhibition: stronger effect = higher value; nuclei count: measured here: cell number, toxicity;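 as to inhibition: signal is fraction of cell area covered by stained E-selectin grains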;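 as to nuclei count: 100% = median nuclei count of all wells on the same plate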
[4] = target: Voltage-gated potassium channel subunit beta-2 (Rattus norvegicus) (UniProt P62483); experiment: KvBeta enzyme negative modulators, primary screen, biochemical, NADPH fluorescence (AID 622;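 active = fluorescence slope higher than the sample average by over 3 SD, cut at about -0.22 in these data, passing the limit was not always enough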;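 also: slope of raw intensity against log time taken from 70 to 1610 s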); details: recombinant KvBeta, 4-cyanobenzaldehyde reduction, at 10 µM, stronger effect = higher value
[5] = target: Voltage-gated potassium channel subunit beta-2 (Rattus norvegicus) (UniProt P62483); experiment: KvBeta positive modulators, primary screen, biochemical, NADPH fluorescence (AID 623;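 active = NADPH fluorescence slope more negative than the mean of all samples by about 3 SD, 99.7% confidence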;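 also: fluorescence intensity change per second fitted from 20 to 320 s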); details: Recombinant KvBeta, NADPH fluorescence decrease slope, 10 min; at 10 µM; stronger effect = lower value
[6] = target: Alpha-2C adrenergic receptor (Homo sapiens) (UniProt P18825); experiment: modulators of alpha2C/GIRK thallium flux, primary screen, cell-based, HEK293 alpha2C/GIRK1/2 (AID 624;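 active = fluorescence slope after compound addition differing from the mean of all screened samples at 99.7% confidence, in either direction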;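 also: slope of fluorescence ratio to pre-addition baseline per second over 15 to 24 s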); details: thallium flux BTC fluorescence, at 10 µM, actives lie on both sides
[7] = inhibitors of Sendai virus-induced IRF3 signaling, primary screen, TLR/RLR signaling modifier project, cell-based, Sendai virus stimulus, luciferase, 10K MLSCN set (AID 602276;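 active = inhibition at or above 50% at 10 µM; inactive = inhibition below 50%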;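 also: firefly luciferase from ISG56 promoter only with Renilla not read in this screen; 0% = Sendai virus plus DMSO and 100% = medium plus DMSO without virus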); details: HEK293 RL24 IRF3 luciferase reporter, at 10 µM, stronger effect = higher value
[8] = inhibitors of poly I:C-induced TLR3 signaling, primary screen, cell-based, poly I:C stimulus, luciferase, 10K MLSCN set (AID 602277;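 active = inhibition of the reporter signal at or above 50%; inactive = inhibition below 50%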); details: HEK293-TLR3 RL24 IRF3 luciferase reporter, at 10 µM, stronger effect = higher value

Chain of Alpha-2C adrenergic receptor (Homo sapiens) (P18825 whole entry, looked up): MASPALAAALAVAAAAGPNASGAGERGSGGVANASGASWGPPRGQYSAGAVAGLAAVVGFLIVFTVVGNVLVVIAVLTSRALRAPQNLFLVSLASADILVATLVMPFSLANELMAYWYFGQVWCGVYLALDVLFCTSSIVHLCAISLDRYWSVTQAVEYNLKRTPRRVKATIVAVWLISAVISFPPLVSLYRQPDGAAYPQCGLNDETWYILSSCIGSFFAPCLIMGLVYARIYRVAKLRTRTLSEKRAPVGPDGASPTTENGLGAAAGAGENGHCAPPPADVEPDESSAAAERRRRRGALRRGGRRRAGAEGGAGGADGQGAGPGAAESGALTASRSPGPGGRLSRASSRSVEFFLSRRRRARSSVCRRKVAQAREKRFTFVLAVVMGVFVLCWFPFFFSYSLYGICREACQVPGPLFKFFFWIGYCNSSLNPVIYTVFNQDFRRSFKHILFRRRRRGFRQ
Chain of Voltage-gated potassium channel subunit beta-2 (Rattus norvegicus) (P62483 whole entry, looked up): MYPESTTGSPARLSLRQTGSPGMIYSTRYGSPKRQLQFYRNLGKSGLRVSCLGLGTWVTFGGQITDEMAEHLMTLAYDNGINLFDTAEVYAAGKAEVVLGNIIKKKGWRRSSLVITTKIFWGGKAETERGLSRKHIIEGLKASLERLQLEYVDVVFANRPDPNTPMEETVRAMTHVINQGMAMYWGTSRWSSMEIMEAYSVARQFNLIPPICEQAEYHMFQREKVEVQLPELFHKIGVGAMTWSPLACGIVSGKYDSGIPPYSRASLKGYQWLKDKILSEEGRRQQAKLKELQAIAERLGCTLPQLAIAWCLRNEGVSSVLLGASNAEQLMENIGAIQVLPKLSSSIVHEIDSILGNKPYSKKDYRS

| Structure (SMILES) | cell count [1] | inhibition [1] | inhibition of aggregation [2] | nuclei count [2] | inhibition [3] | nuclei count [3] | fluorescence slope [4] | NADPH fluorescence slope [5] | slope [6] | inhibition [7] | inhibition [8] |
| --- | --- | --- | --- | --- | --- | --- | --- | --- | --- | --- | --- |
| Cc1cccc(C(=O)N(C)c2nnc(-c3ccncc3)s2)c1 | 346 | -10.7% (inactive) | 6.1% (inactive) | 74.3% | 34.2% (inactive) | 102% | -0.546 (inactive) | 9.6e-06 (inactive) | 0.0064 (inactive) | -6.14% (inactive) | -18% (inactive) |
| OC(CN1CCOCC1)Cn1c(-c2cccc(Cl)c2)nc2ccccc21 (stereo not drawn) | 500 | -2.9% (inactive) | -7.7% (inactive) | 108% | -39.6% (inactive) | 112% | -0.598 (inactive) | 1.9e-05 (inactive) | 0.00704 (inactive) | 10.2% (inactive) | 32.2% (inactive) |
| C=CCn1c(=O)c2ccccc2n2c(SC(C)C(=O)Nc3nc(-c4ccccc4)cs3)nnc12 (stereo not drawn) | 462 | 4% (inactive) | 21.8% (inactive) | 90.4% | -26% (inactive) | 107% | -0.483 (inactive) | -2.2e-05 (inactive) | 0.00616 (inactive) | 10.9% (inactive) | 34.2% (inactive) |
| COc1ccc(N2CCN(CCNS(=O)(=O)c3cccc4nsnc34)CC2)cc1 | 353 | -3% (inactive) | 8.4% (inactive) | 106% | -119% (inactive) | 104% | -0.443 (inactive) | 1.8e-05 (inactive) | 0.00512 (inactive) | 11.2% (inactive) | 18% (inactive) |
| Cc1cc(N)n2nc(-c3ccccc3)cc2n1 | 492 | 1.2% (inactive) | 0% (inactive) | 98.3% | -15.5% (inactive) | 110% | -0.421 (inactive) | -8.6e-05 (inactive) | 0.00566 (inactive) | -31.2% (inactive) | -74.6% (inactive) |
| CCOC(=O)CSc1nc2cc(C(=O)N3CCC(C(N)=O)CC3)ccc2c(=O)n1-c1ccccc1 | 391 | 4.8% (inactive) | -5.8% (inactive) | 93.5% | -26.1% (inactive) | 95.3% | -0.37 (inactive) | -5.8e-05 (inactive) | 0.00452 (inactive) | 10.8% (inactive) | 9.87% (inactive) |
| COC(=O)C(C#N)C(=C1C(=O)CC(C)(C)CC1=O)c1ccc(O)cc1 (stereo not drawn) | 315 | 1.2% (inactive) | 12% (inactive) | 92.7% | 15% (inactive) | 109% | -0.319 (inactive) | -2.3e-05 (inactive) | 0.00607 (inactive) | 9.88% (inactive) | 10.9% (inactive) |
| O=c1c2cc3ccccc3n2cnn1Cc1ccccc1F | 345 | -8.5% (inactive) | 29.9% (inactive) | 89.6% | -105% (inactive) | 108% | -0.51 (inactive) | 3.1e-05 (inactive) | 0.00758 (inactive) | -21.7% (inactive) | -7.8% (inactive) |
| Cc1ccc(S(=O)(=O)N2CCC(C(=O)N3CCN(Cc4ccccc4)CC3)CC2)cc1 | 659 | -14% (inactive) | 19% (inactive) | 110% | -40.7% (inactive) | 106% | -0.518 (inactive) | -1.5e-05 (inactive) | 0.0064 (inactive) | 8.56% (inactive) | 16.4% (inactive) |
| O=S(CC(O)COCc1ccc(Cl)cc1)c1ccccn1 (stereo not drawn) | 420 | -7.1% (inactive) | -11.3% (inactive) | 107% | -37% (inactive) | 127% | -0.442 (inactive) | 6.3e-05 (inactive) | 0.00586 (inactive) | 18.9% (inactive) | 23.8% (inactive) |
| Cc1cc(C(=O)Nc2ccc(S(=O)(=O)Nc3onc(C)c3C)cc2)cs1 | 608 | -3% (inactive) | 15.4% (inactive) | 94.1% | -17.7% (inactive) | 105% | -0.361 (inactive) | -5e-05 (inactive) | 0.00493 (inactive) | 5.43% (inactive) | 8.03% (inactive) |
| COc1ccccc1N1CCN(C(=O)CSc2nc3ncnc(N)c3[nH]2)CC1 | 467 | -8.8% (inactive) | -0.2% (inactive) | 110% | -144% (inactive) | 162% | -0.52 (inactive) | 7.1e-06 (inactive) | 0.00625 (inactive) | 16% (inactive) | 23.6% (inactive) |
| CC(=O)Nc1cccc(NC(=O)C2CCCN2C(=O)Nc2ccc(C)cc2)c1 (stereo not drawn) | 789 | -3.2% (inactive) | 0.5% (inactive) | 89.4% | -3.5% (inactive) | 111% | -0.507 (inactive) | -4.3e-06 (inactive) | 0.0061 (inactive) | -9.54% (inactive) | 20.3% (inactive) |
| CCN(CC)Cc1nc2c(c(=O)[nH]1)C1(CCCCC1)Cc1ccccc1-2 | 443 | 9.9% (inactive) | -2.4% (inactive) | 89.3% | -17% (inactive) | 101% | -0.589 (inactive) | -5.5e-05 (inactive) | 0.00352 (inactive) | 10% (inactive) | 10.5% (inactive) |
| CN1CCN(c2nc3c(c(=O)[nH]c(=O)n3C)n2CCOc2ccccc2)CC1 | 311 | 6.2% (inactive) | 0.9% (inactive) | 108% | -45.8% (inactive) | 116% | -0.489 (inactive) | -4.3e-05 (inactive) | 0.00596 (inactive) | 3.18% (inactive) | 27.3% (inactive) |
| CCCC(=O)Nc1ccc(NC(=O)c2ccccc2OC)cn1 | 376 | -3.6% (inactive) | 18.8% (inactive) | 90.7% | -23.7% (inactive) | 96.3% | -0.442 (inactive) | 7.2e-05 (inactive) | 0.00808 (inactive) | 1.27% (inactive) | -1.09% (inactive) |
| COc1ccc(NC(=O)C23CCC(C)(C(=O)C2)C3(C)C)cc1 (stereo not drawn) | 606 | -7.7% (inactive) | -15.6% (inactive) | 103% | -111% (inactive) | 108% | -0.6 (inactive) | 6.7e-07 (inactive) | 0.00539 (inactive) | 12.6% (inactive) | 17.8% (inactive) |
| CCOc1ccc(S(=O)(=O)Nc2ccc(Cl)cn2)c(C)c1C | 536 | -35.7% (inactive) | 20.2% (inactive) | 87.4% | -43.3% (inactive) | 101% | -0.475 (inactive) | -3e-05 (inactive) | 0.00637 (inactive) | 4.93% (inactive) | 26.8% (inactive) |
| CCCn1c(SCC(=O)NCc2ccco2)nc2c1c(=O)n(C)c(=O)n2C | 433 | -9.2% (inactive) | 16.5% (inactive) | 104% | -144% (inactive) | 160% | -0.379 (inactive) | -4.1e-05 (inactive) | 0.0049 (inactive) | 16.6% (inactive) | 10.9% (inactive) |
| CN(C1CCCCC1)S(=O)(=O)c1ccc(S(=O)(=O)N2CCCC2)cc1 | 737 | -10.5% (inactive) | -9.6% (inactive) | 100% | -78.3% (inactive) | 126% | -0.432 (inactive) | -2.1e-05 (inactive) | 0.00521 (inactive) | 16.1% (inactive) | 21.2% (inactive) |
| O=C(NCc1cccs1)C(Cc1ccccc1)n1cccc1 (stereo not drawn) | 602 | -6.3% (inactive) | 6.2% (inactive) | 95.4% | -25.8% (inactive) | 115% | -0.614 (inactive) | -5.2e-05 (inactive) | 0.00634 (inactive) | 1.52% (inactive) | 26.2% (inactive) |
| O=C(COc1ccccc1)Nc1ccccc1N1CCN(c2ccccc2)CC1 | 672 | 10.8% (inactive) | -7.4% (inactive) | 84.2% | -71.5% (inactive) | 110% | -0.609 (inactive) | -3.5e-05 (inactive) | 0.00412 (inactive) | 16.7% (inactive) | 3.18% (inactive) |
| Cc1ccnc(NC(=O)C2CCCN(S(=O)(=O)c3cnc[nH]3)C2)c1 (stereo not drawn) | 526 | -2.4% (inactive) | 39.4% (active) | 84.3% | -81.7% (inactive) | 110% | -0.564 (inactive) | -2.6e-05 (inactive) | 0.00685 (inactive) | -13.6% (inactive) | 7.28% (inactive) |
| CC(C)COc1ccc(C(=O)OCCN2CCOCC2)cc1 | 211 | 2.3% (inactive) | -8.6% (inactive) | 108% | -18.5% (inactive) | 116% | -0.636 (inactive) | 1.1e-05 (inactive) | 0.00666 (inactive) | -17.8% (inactive) | -15% (inactive) |
| COCCn1c(C)c(C(=O)O)sc1=S | 279 | 3.8% (inactive) | 8.1% (inactive) | 86.9% | -4.7% (inactive) | 104% | -0.416 (inactive) | 5e-06 (inactive) | 0.00261 (inactive) | 9.55% (inactive) | -6.08% (inactive) |
| CC(C)(C)c1cc(NS(=O)(=O)c2ccc3c(c2)OCCO3)on1 | 574 | -2.4% (inactive) | 5.3% (inactive) | 104% | -81.6% (inactive) | 167% | -0.586 (inactive) | -2.5e-06 (inactive) | 0.0066 (inactive) | 11.1% (inactive) | 20.1% (inactive) |
| Cc1cc(OCC(=O)N2CCOCC2)cc2oc(=O)c3ccccc3c12 | 352 | 6.7% (inactive) | -9.5% (inactive) | 90.7% | 3.4% (inactive) | 124% | -0.329 (inactive) | 2.7e-05 (inactive) | 0.00625 (inactive) | -4.13% (inactive) | -8.03% (inactive) |
| Cc1ccc2c(c1)CCCN2C(=O)C1CCCO1 (stereo not drawn) | 354 | -6.4% (inactive) | 7.6% (inactive) | 95% | -84.4% (inactive) | 86.9% | -0.417 (inactive) | -4e-05 (inactive) | 0.00423 (inactive) | 10.7% (inactive) | 17.6% (inactive) |
